A selection: hits, their analogues and other compounds. The true share with any hit is near 3.5%.
TEAD-YAP block: TEAD-YAP interaction inhibition, primary screen, TEAD-YAP interaction inhibitor project, luminescence, HEK-TIYL cells | inhibition, % at 9.12 µM | AID 1259422, 2018 | 640,000 tested, 1.4% active | TEAD-Gal4/YAP UAS-luciferase luminescence; in the data active = inhibition above about 32%;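 also: 0% = median of test compound wells and 100% = reference inhibitor wells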
FBW7 activator: FBW7 E3 ligase activators, primary screen, biochemical, AlphaScreen, human; F-box/WD repeat-containing protein 7 (Homo sapiens), Q969H0; 650,000 tested, 0.13% active; AlphaScreen FBW7–phospho-cyclin E peptide binding, activator screen; normalized activity (activation), % at 26.1 µM; in the data active = normalized activity above about 1.9%;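 also: purified mutant Fbw7 with reduced substrate affinity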
MITF primary: MITF inhibitors, primary screen, biochemical, AlphaScreen, human; Microphthalmia-associated transcription factor (Homo sapiens), O75030; AlphaScreen MITF homodimerization, bead proximity signal; inhibition, % at 2.6 µM; 650,000 tested, 0.91% active; AID 1259374, 2018; in the data active = inhibition above about 50%;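 also: 0% = vehicle wells with protein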
GPR151 ag: activators of human GPR151, primary screen, cell-based, PathHunter beta-arrestin, luminescence | G-protein coupled receptor 151 (Homo sapiens), Q8TDV0 | PathHunter beta-arrestin GPR151 cells | activation, % at 11.2 µM | 650,000 tested, 1% active | AID 1508602, 2020; in the data active = activation above about 4.9%;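 also: 0% = median of compound wells and 100% = cells with positive control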
Target sequence (Q8TDV0 whole entry, looked up): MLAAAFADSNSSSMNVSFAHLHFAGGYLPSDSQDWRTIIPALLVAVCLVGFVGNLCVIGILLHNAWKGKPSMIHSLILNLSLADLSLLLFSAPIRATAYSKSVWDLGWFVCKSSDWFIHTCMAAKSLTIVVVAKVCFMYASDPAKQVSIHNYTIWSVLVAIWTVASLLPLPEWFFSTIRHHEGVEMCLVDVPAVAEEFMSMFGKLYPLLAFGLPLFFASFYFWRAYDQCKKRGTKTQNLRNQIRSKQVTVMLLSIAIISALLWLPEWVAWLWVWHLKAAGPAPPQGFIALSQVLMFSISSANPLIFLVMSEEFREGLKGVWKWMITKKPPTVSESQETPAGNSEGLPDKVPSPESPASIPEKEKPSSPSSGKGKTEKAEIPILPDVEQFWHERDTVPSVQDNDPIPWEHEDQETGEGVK
MITF confirm: MITF inhibitors, retest of hits, confirmation, biochemical, AlphaScreen, triplicate; shares compounds with MITF primary; AlphaScreen MITF homodimerization, biotin/His-MITF beads; AID 1259372, 2018; inhibition, % at 2.6 µM; 4,700 tested, 16% active;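 active = inhibition above a cutoff derived from the DMSO control wells, cut at about 28% in these data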;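 also: 0% = MITF dimer wells with DMSO only; inhibitors lower the bead chemiluminescence by keeping MITF from dimerizing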
AS interf ctr: AlphaScreen optical interference compounds, counter-screen for MITF inhibitor project, biochemical, triplicate. shares compounds with MITF primary. LysRS AlphaScreen counterscreen, signal interference. inhibition, % at 2.6 µM. 4,700 tested, 7.6% active. AID 1259376, 2018;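 active = inhibition above a cutoff derived from the DMSO control wells, cut at about 30% in these data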
* = called active by the depositor; . = no result shown.

SMILES | TEAD-YAP block | FBW7 activator | MITF primary | GPR151 ag | MITF confirm | AS interf ctr
Cc1ccnc(NC(=O)COc2cc(C)ccc2C)c1 | -48.6 | 0.7 | 0.3 | 3.8 | . | .
COc1cccc(CNC(=O)c2nnn(-c3ccccc3OC)c2N)c1 | 7.4 | 0.0 | 6.6 | -0.4 | . | .
CCOc1ccc(OCCCCN2CCN(C)CC2)cc1 | -6.7 | -0.1 | 86.1* | 1.8 | 7.2 | 6.9
CC(=O)c1cccc(NC(=O)N2CCCC(c3nc4ccccc4[nH]3)C2)c1 (centres undefined) | 2.5 | -0.1 | 0.2 | -0.2 | . | .
Cc1[nH]c(=O)[nH]c1C(=O)CCCCC(=O)OCC(=O)Oc1ccc2ccccc2c1 | -6.0 | -0.9 | 112.0* | 1.0 | 111.4* | 98.3*
O=C(Nc1cc(C(=O)N2CCCC2)ccc1N1CC2CC(C1)c1cccc(=O)n1C2)c1ccc(F)cc1 (centres undefined) | 12.5 | 0.4 | 3.9 | 1.1 | . | .
O=C(CNC(c1ccccc1)c1ccccc1)NNC(=O)c1ccccc1Br | 0.8 | 0.0 | 62.8* | 0.2 | 9.2 | 17.2
O=C(NCc1ccco1)C1CCC(Cn2c(=O)[nH]c3ccccc3c2=O)CC1 (centres undefined) | 2.9 | 0.0 | 7.1 | -0.5 | . | .
COc1ccc(CCNC(N)=S)cc1OC | -6.4 | -0.5 | 63.1* | -0.1 | 6.5 | -1.1
COc1cc(C2C(C(=O)Nc3ccc(C)cn3)=C(C)NC3=C2C(=O)CC(C)(C)C3)ccc1OCc1ccccc1 (centres undefined) | 0.0 | -0.1 | 1.2 | 3.1 | . | .
O=C(Cn1c(=O)oc2cc(S(=O)(=O)N3CCCCCC3)ccc21)NC1CCCCC1 | 0.8 | -0.1 | 7.5 | -0.7 | . | .
O=[N+]([O-])c1ccccc1CN1CCC(N2CCc3ccccc3C2)CC1 | 5.7 | -0.2 | 71.5* | -1.9 | 13.1 | 27.3
COCCNCC(=O)Nc1ccc(CN2CCCCC2)cc1 | 1.8 | -0.1 | 53.0* | -0.2 | 13.6 | 13.2
Cc1cc(NC(=O)CN2CCN(c3ccc(F)cc3)CC2)no1 | -0.9 | 0.1 | 54.1* | 0.1 | 3.6 | 2.9
COc1ccc(CN2CCN(Cc3ccccc3[N+](=O)[O-])CC2)c(OC)c1 | -3.6 | 0.2 | 52.2* | -1.4 | 5.3 | 11.5
O=C(Nc1nc(CC(=O)N2CCc3ccccc3C2)cs1)C1CC1 | 12.9 | 0.0 | 59.0* | 0.7 | -2.3 | -0.5
CCCN(CCO)Cc1cccc2ccccc12 | -3.0 | -0.2 | -4.2 | 1.5 | . | .
C=CCOc1ccc2c3c(c(=O)oc2c1C)CCC3 | -27.1 | 0.6 | 54.4* | -1.5 | 12.4 | 14.1
NS(=O)(=O)c1ccc(NC(=O)c2cc(-c3ccncc3)nc3ccccc23)cc1 | 10.4 | 0.3 | 18.7 | 0.6 | . | .
O=C(CCCCCn1nnc2ccccc2c1=O)N1CCC(O)(c2cccc(C(F)(F)F)c2)CC1 | 6.7 | 0.1 | 74.2* | 1.5 | 6.9 | 1.5
NC1=NN=C(c2ccc3c(c2)OCCO3)CS1 | -13.1 | 0.4 | 1.3 | -0.1 | . | .
C=CCn1c(Cl)nc2c1c(=O)n(C)c(=O)n2C | 14.2 | -0.1 | 2.0 | 1.0 | . | .
CCCCNCCOc1ccc(C)cc1[N+](=O)[O-] | -7.5 | 0.1 | 7.0 | 1.8 | . | .
CCCCOc1ccc(C(=O)Nc2cc(C3CC3)nn2-c2nc(C(C)C)cc(=O)[nH]2)cc1 | -3.0 | -0.1 | 1.2 | -0.5 | . | .
c1ccc(-c2ccccc2OCCCCN2CCOCC2)cc1 | -3.2 | -0.3 | 77.3* | 1.9 | -9.6 | -4.0
SMILES | TEAD-YAP block | FBW7 activator | MITF primary | GPR151 ag | MITF confirm | AS interf ctr
Nc1nonc1-c1nc2ccccc2n1CC(=O)Nc1ccccc1-c1ccccc1 | -11.0 | 0.0 | 6.6 | 2.5 | . | .
O=C(Nc1ccccc1C(=O)O)c1cncc(Br)c1 | -9.2 | 0.1 | 56.6* | -4.1 | 11.2 | 13.8
CCCC(=O)C1=C(c2ccccc2)N(C(=O)CCC)n2cnnc2S1 | 11.9 | -1.2 | 14.2 | -1.6 | . | .
O=[N+]([O-])c1ccc(S(=O)(=O)N2CCN(Cc3cccc(Cl)c3)CC2)cc1 | 7.9 | -0.2 | 64.3* | -0.1 | 8.7 | 10.6
Fc1ccc(CN2CCC(N3CCN(c4ccccc4)CC3)CC2)cc1 | -2.0 | 0.0 | 53.1* | -0.9 | 6.4 | 0.2
Cc1ccc(/C=C/C(=O)Nc2nn[nH]n2)o1 | 14.3 | -0.2 | 39.1 | 1.8 | . | .
COc1cc(Cl)c(C)cc1N1C(=O)c2nccnc2C1=O | 4.4 | -0.1 | 5.9 | 4.8 | . | .
CN1CCN(c2ccc(-c3nc(NCCOc4ccccc4)c4ncn(-c5ccsc5)c4n3)cc2)CC1 | 11.4 | -0.1 | 6.2 | -0.4 | . | .
CC(=O)Nc1cccc(NC(=O)CSc2ccc(-c3nc4cc(C)c(C)cc4[nH]3)cn2)c1 | -45.1 | -0.2 | -13.1 | -1.0 | . | .
Cc1ccc(OCC(=O)N/N=C/c2ccc([N+](=O)[O-])cc2)cc1 | 2.1 | 0.2 | 15.6 | -0.1 | . | .
O=[N+]([O-])c1ccccc1CN1CCC(N2CCCC2)CC1 | -10.3 | -0.1 | 57.0* | 0.0 | 9.7 | 1.9
FC(F)(F)C(F)(F)c1nnc2c3ccccc3c(NCc3ccccc3)nn12 | -6.1 | 0.0 | 5.3 | -0.8 | . | .
Fc1ccccc1CN1CCN(Cc2ccc3ccccc3c2)CC1 | 0.3 | 0.6 | 74.9* | -1.4 | -7.3 | 1.4
CCOC(=O)C1CCN(Cc2ccc(O)c3ncccc23)CC1 | 55.3* | -1.9 | 71.8* | 0.0 | 113.5* | 100.3*
O=C(C1CCCN(C2CCN(Cc3ccccc3)CC2)C1)N1CCN(c2ccccc2)CC1 (centres undefined) | 13.9 | -0.4 | 72.8* | -0.9 | 6.4 | 16.9
CCn1c2ccccc2c2cc(CN3CCN(S(=O)(=O)CC)CC3)ccc21 | -1.7 | 0.0 | 53.3* | -1.1 | 13.9 | 9.9
CC(=O)Nc1cccc(-c2csc(NCc3ccccc3)n2)c1 | -3.7 | 0.2 | 84.8* | 0.3 | 9.4 | 8.9
COc1ccc(SCCC(=O)Nc2nc3ccccc3s2)cc1 | -0.4 | 0.9 | 8.1 | 0.9 | . | .
CCCCNCc1ccc(OC)c(OC)c1 | -3.1 | 0.1 | -13.7 | 0.0 | . | .
COC(=O)c1c(NC(=O)c2ccco2)sc(C(=O)Nc2ccc(F)cc2)c1C | 4.5 | 0.0 | -2.1 | -0.1 | . | .
Cc1cccc(NC(=O)CSc2ccc(-c3ccccn3)nn2)c1 | -3.1 | -0.2 | 56.9* | -3.1 | 76.1* | 99.3*
O=S(=O)(Nc1cccc(-c2nc3cccnc3s2)c1)c1cc(F)ccc1F | -21.4 | 0.1 | 9.5 | -0.6 | . | .
COc1cccc2cc(C(=O)N3CCN(c4cc(N5CCCCC5)ncn4)CC3)oc12 | 7.7 | 0.1 | 8.4 | 1.8 | . | .
O=[N+]([O-])c1ccccc1CN1CCc2ccccc2C1 | 11.4 | -0.2 | 21.0 | 1.6 | . | .
